A selection: hits, their analogues and other compounds. The true share with any hit is near 18%.
DT40 TDP1 no CPT – qHTS for Inhibitors of human tyrosyl-DNA phosphodiesterase 1 (TDP1): qHTS in cells in absence of CPT. DT40 Tdp1-/- hTDP1 cells, no CPT, ATP luminescence, 48 h. Potency, µM (doses to about 46.2 µM), without a hit: at the top dose activity change, negative = growth inhibition, hits mostly inhibitors. actives 15% (n = 420,000). AID 686978, 2013; note: potency is the fitted concentration of half-maximal effect; % is set by controls: 0 for no effect and ±100 for the full control effect; nearly all actives have a fitted effect of over 55% in size
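Growth kinetics read by CellTiter-Glo luminescence after ≥48 hr at 37 °C. Cells: DT40 Tdp1-/- stably carrying human TDP1, 400 per well, compound exposure in the absence of CPT (DMSO vehicle).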
TDP1 cell CPT – growth inhibition of DT40 Tdp1-/-;hTDP1 cells with camptothecin (screen for TDP1 inhibitors) | chicken DT40 Tdp1-/-;hTDP1 cells + 20 nM CPT, ATP luminescence, 48 h | Potency, µM (top dose mostly 46.2 µM), for inactives: at the highest dose activity change, negative = growth inhibition, actives largely listed as inhibitors | actives 12% (n = 420,000) | AID 686979; note: potency is the fitted concentration of half-maximal effect; % is set by controls: 0 for no effect and ±100 for the full control effect; nearly all actives have a fitted effect of over 55% in size
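Chicken DT40 Tdp1-/- cells stably complemented with human TDP1 were seeded at 400 cells/well in medium containing 20 nM camptothecin, exposed to pin-transferred compounds, and grown at 37 °C for at least 48 hr. Viability was read as ATP luminescence.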
TDP1 block – TDP1 (human) enzyme inhibition. Q9NUW8. recombinant TDP1, AlphaScreen DNA substrate cleavage. Potency, µM (titrated, usually from 130 µM), without a hit: top-dose activity change, negative = inhibition, usual class: inhibitors. actives 0.28% (n = 350,000); note: potency is the fitted concentration of half-maximal effect; % is set by controls: 0 for no effect and ±100 for the full control effect; nearly all actives have a fitted effect of over 40% in size
Target sequence (Q9NUW8 whole entry, looked up): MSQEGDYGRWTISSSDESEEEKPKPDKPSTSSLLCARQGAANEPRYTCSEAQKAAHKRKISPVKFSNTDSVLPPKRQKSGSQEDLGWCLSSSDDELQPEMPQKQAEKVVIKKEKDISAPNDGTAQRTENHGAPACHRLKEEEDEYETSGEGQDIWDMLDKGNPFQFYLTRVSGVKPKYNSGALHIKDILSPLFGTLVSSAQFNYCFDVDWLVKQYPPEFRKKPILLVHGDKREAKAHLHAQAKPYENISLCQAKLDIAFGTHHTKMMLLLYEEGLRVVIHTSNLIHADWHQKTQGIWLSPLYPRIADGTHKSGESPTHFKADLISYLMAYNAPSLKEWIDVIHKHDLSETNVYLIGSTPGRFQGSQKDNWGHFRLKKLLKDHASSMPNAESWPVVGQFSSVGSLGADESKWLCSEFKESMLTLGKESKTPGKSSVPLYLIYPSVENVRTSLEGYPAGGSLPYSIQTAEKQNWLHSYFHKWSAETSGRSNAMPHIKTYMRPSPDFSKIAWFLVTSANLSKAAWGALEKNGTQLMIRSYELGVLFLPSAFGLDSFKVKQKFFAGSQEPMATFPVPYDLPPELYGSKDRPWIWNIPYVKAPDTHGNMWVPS
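Here, a 5' biotin and 3' phosphotyrosine-FITC DNA oligonucleotide reports Tdp1 activity: intact substrate bridges AlphaScreen beads, while cleavage leaves a 3' phosphate and drops signal. All incubations at room temperature.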
TGFb inhibitor – TGF-b pathway inhibition; HepG2 CAGA-GFP TGF-b/SMAD3 reporter, GFP fluorescence, 18 h; TGF-beta stimulated, 500 pg/mL final; Potency, µM (doses to about 46.1 µM), inactives show at the highest dose activity, negative = inhibition, usual class: inhibitors; actives 1.2% (n = 410,000); AID 588855; note: potency is the fitted concentration of half-maximal effect; % is set by controls: 0 for no effect and ±100 for the full control effect; nearly all actives have a fitted effect of over 65% in size
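First, reporter cells (HEPG2 CAGA-GFP) rested 2 h at 37 degrees C. Next, compounds were pinned in and TGF-beta added to 500 pg/mL final. After 18 h, GFP was imaged per cell and summed per well.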
HepG2 tox – kills HepG2 cells in TGF-b inhibitor counter-screen; Potency, µM (highest dose often 46.1 µM), for the others: at the top dose activity change, negative = cytotoxicity, actives largely listed as cytotoxic; actives 0.76% (n = 410,000); HepG2 CAGA-GFP viability, ATP luminescence, 18 h; note: potency is the fitted concentration of half-maximal effect
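CellTiter-Glo luminescence gave cytotoxicity after 18 hours at 37 degrees C. The cells were HepG2 CAGA-GFP in 1% FBS DMEM, stimulated with 500 pg/mL TGF-beta after compound addition. %Activity was normalised to no-cell wells (complete cell-killing) and DMSO (no toxicity), and curves were fitted and classified.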
IL-1B inflam inh – inflammasome signaling inhibition, IL-1 beta readout; activity change, % at 57.5 µM; THP-1 LPS/ATP IL-1B secretion, AlphaLISA, 16 h; stronger effect = lower value; AID 743279; actives 4.7% (n = 360,000); in the data active = activity change below about -50%; inconclusive = mostly about -30% to -49%; note: % is set by controls: 0 for no effect and ±100 for the full control effect
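Secreted IL-1B measured by AlphaLISA bead assay after 16 h compound exposure of THP-1 cells; compounds (final up to 57.5 uM) added 1 h before LPS (250 ng/mL) and ATP (1.25 mM) stimulation; lower signal means less secretion.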
Active calls of the source: *; [ ] = remark or other dose. Unless noted, calls come from the whole dose curve; as a rule, active = well fitted curve in the direction sought with a large enough effect; inconclusive = small, poorly fitted or top-dose-only effect, or another doubt; inactive = no such curve, though single readings can be large; an effect the other way counts as inactive or inconclusive.

Results for COc1ccccc1CNC(=O)c1cc2cccc3c2n1CCS3 ?
DT40 TDP1 no CPT: inconclusive; TDP1 cell CPT: 18µM*; TDP1 block: 3%; TGFb inhibitor: 34%; HepG2 tox: -31%

How did O=C(CC1C[C@H](C(=O)N2CCCCC2)[C@@]2(CCc3ccccc3)c3[nH]c4ccccc4c3CCN2C1=O)NCCc1ccccn1 (stereo not given in full) do in these assays?
DT40 TDP1 no CPT: 16µM*; TDP1 cell CPT: 23µM*; TGFb inhibitor: inconclusive; HepG2 tox: 1%; IL-1B inflam inh: inconclusive

Results for CC(CCc1ccccc1)NC(=O)CCN1N=C(c2ccccc2)CCC1=O (stereo not given) ?
DT40 TDP1 no CPT: -12%; TDP1 cell CPT: 1%; TDP1 block: 0%; TGFb inhibitor: -12%; HepG2 tox: 2%; IL-1B inflam inh: inconclusive

What do the screens show for `COc1nc(Oc2ccc(=O)n(-c3ccccc3)n2)nc(N(C)C)n1`?
DT40 TDP1 no CPT: -1%; TDP1 cell CPT: -17%; TGFb inhibitor: -22%; HepG2 tox: -34%

How did Cc1cc(C)c2sc(N(CCN(C)C)C(=O)c3cc(Cl)sc3Cl)nc2c1 do in these assays?
DT40 TDP1 no CPT: inconclusive; TDP1 cell CPT: inconclusive; TDP1 block: 8%; TGFb inhibitor: -4%; HepG2 tox: -41%; IL-1B inflam inh: -20

What do the screens show for `COc1ccc(/C=C2\SC(=O)N(CCC(=O)N3CCN(C)CC3)C2=O)cc1`?
DT40 TDP1 no CPT: inconclusive; TDP1 cell CPT: -26%; TGFb inhibitor: 10%; HepG2 tox: -1%; IL-1B inflam inh: 0

What do the screens show for `CC1c2cc3c(cc2CCN1C(=O)c1ccc(C(F)(F)F)cc1)OCCCO3` (stereo not given)?
DT40 TDP1 no CPT: inconclusive; TDP1 cell CPT: inconclusive; TDP1 block: 4%; TGFb inhibitor: inconclusive; HepG2 tox: 4%; IL-1B inflam inh: -3

How did O=C1C=C[C@@H](O)[C@H]2[C@@H]3C(=O)N(c4cccc(Oc5ccccc5)c4)C(=O)[C@@H]3CC[C@H]12 do in these assays?
TDP1 block: 4%[21 µM]

How did CCc1ccccc1NC(=O)CCc1c(C)nc(SC)nc1C do in these assays?
DT40 TDP1 no CPT: -17%; TDP1 cell CPT: 6%; TDP1 block: 10%; TGFb inhibitor: 7%; HepG2 tox: -6%; IL-1B inflam inh: 24

Results for COc1cc(O)c(C(=O)c2ccccc2)cc1S(=O)(=O)O ?
DT40 TDP1 no CPT: 5%; TDP1 cell CPT: 1%; TDP1 block: 3%

How did O=C(O)CC1CCC(=C(Cl)Cl)C1 (stereo not given) do in these assays?
DT40 TDP1 no CPT: 2.9µM*; TDP1 cell CPT: 1µM*; TGFb inhibitor: inconclusive; HepG2 tox: -70%; IL-1B inflam inh: -74*

What do the screens show for `Cc1cc(NC(=O)Cc2c(F)cccc2Cl)no1`?
DT40 TDP1 no CPT: inconclusive; TDP1 cell CPT: 15µM*; TDP1 block: -2%; TGFb inhibitor: 13%; HepG2 tox: -27%; IL-1B inflam inh: 3

Results for CCCCC/C=C\C[C@@H](O)/C=C/C=C\C/C=C\CCCC(=O)O ?
TDP1 block: 7%
